The values below come from PubChem BioAssay.

Inconclusive results are not listed. Activity calls are given as the source filed them.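 How the source made its calls, unless noted: active means inhibition over a set limit, the all-compound mean plus 3 SD, in both replicate runs; inconclusive means over that limit in just one replicate run; inactive means at or under that limit in both runs.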

Test [1] is described as follows: reducers of endogenous Her2 protein level, primary screen, SKBR3 breast tumor cells, AlphaScreen, ATP viability (AID 461;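 active means Her2 level under about 52% in both replicate screens, with viability over 70% of control, limit read from the data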;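 on Her2 level: lower value means less Her2 protein in the cells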;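 on viability: percent of carrier control wells set as 100% viability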). Conditions: 18-24 h, measured here: SKBR3 viability, ATP luminescence, at 10 µM. A general note: Alpha assays give light when donor and acceptor beads are brought close together.
The target in test [2] is Receptor tyrosine-protein kinase erbB-2 (Homo sapiens) (UniProt P04626). Described as above. The conditions noted are these: 18-24 h, at 10 µM, stronger effect = lower value.
Chain of Receptor tyrosine-protein kinase erbB-2 (Homo sapiens) (P04626 whole entry, looked up): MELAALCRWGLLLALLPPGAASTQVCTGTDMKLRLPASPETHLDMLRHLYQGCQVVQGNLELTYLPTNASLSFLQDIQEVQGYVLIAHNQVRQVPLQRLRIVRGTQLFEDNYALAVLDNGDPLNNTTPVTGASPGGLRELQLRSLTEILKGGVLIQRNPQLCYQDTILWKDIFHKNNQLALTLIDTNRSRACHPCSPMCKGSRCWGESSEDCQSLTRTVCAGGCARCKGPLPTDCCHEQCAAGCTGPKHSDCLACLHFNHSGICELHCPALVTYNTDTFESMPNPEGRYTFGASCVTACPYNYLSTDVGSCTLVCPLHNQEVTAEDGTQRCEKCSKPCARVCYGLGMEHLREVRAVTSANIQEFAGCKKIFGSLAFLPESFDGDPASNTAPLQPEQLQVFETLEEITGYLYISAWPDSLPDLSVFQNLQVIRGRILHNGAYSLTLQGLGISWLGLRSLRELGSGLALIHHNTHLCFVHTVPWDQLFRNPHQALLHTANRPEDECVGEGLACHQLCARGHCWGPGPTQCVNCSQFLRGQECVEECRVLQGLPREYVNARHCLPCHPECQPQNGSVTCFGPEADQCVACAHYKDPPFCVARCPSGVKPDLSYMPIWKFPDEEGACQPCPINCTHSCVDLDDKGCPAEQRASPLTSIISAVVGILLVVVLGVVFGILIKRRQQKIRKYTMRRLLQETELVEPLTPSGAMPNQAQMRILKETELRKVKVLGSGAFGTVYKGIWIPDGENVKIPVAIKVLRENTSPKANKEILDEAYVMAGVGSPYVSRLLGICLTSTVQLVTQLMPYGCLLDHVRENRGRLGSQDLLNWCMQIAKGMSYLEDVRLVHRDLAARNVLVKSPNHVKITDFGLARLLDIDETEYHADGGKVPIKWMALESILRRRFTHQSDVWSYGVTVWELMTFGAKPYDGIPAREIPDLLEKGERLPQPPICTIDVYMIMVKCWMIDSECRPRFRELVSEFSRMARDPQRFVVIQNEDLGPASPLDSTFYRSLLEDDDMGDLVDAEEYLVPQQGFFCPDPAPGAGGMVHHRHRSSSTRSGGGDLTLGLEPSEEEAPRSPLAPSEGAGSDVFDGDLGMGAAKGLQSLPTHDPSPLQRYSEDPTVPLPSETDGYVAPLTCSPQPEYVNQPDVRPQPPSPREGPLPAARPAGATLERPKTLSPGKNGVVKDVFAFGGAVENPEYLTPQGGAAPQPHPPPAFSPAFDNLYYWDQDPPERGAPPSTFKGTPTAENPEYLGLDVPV
A short description of test [3]: SK-BR-3 cell growth inhibitors, pilot screen, 24 h, human (AID 572;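 active means viability at or below 10% of carrier control in both of two separate runs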;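 further: compound exposure lasted between 18 and 24 h rather than exactly 24 h; 100% = carrier-treated control wells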). Conditions: SK-BR-3 viability, CellTiter-Glo luminescence, at 10 µM, stronger effect = lower value. (Cellular ATP, detected with luciferase, serves as a proxy for viable cell number.)
Test [4] in a line: HUVEC growth inhibition – cell-based, human, primary screen (AID 575;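 active means viability at or below 30% in both replicate assays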;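 further: 100% = median of untreated cell wells with 0.1% DMSO on each plate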). The conditions noted are these: HUVEC proliferation, CellTiter-Glo luminescence, 72 h; at 10 µM; stronger effect = lower value.
Test [5] can be described thus: growth inhibitors of H69AR lung tumor, primary screen, human, duplicate replicates (AID 580;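 active means viability at or under a set limit in both replicates, limit being median viability minus 3 SD, cut at about 48% in these data, passing the limit was not always enough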;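 further: 100% = mean luminescence of untreated wells and 0% = no signal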). The conditions noted are these: H69AR lung tumor cells viability, ATP luminescence, 72 h; at 10 µM; stronger effect = lower value.
Test [6] is described as follows: reversal of MRP1-mediated doxorubicin resistance, pilot screen, H69AR cells, doxorubicin co-treatment (AID 601;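 active means viability loss from added drug above about 55%, and viability with drug at most 40%, in both replicates, limit read from the data, passing the limit was not always enough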). Conditions: CellTiter-Glo, 72 h, at 10 µM; for differential viability (reversal): stronger effect = higher value.
Test [7] can be described thus: 384-well plate pilot, post-Golgi transport modulator project, inhibition of yeast transport mutant growth (AID 636; in the data active means inhibition above about 31%). Conditions: absorbance 615 nm, about 18 h, stronger effect = higher value.
The nature of test [8]: growth suppression of yeast trafficking mutant, preliminary HTS, modulators of trafficking downstream of Golgi apparatus project, 1536-format plate, OD 615 nm (AID 637; in the data active means inhibition above about 30%). The conditions noted are these: yeast transport mutant growth, absorbance 615 nm, 18 h; stronger effect = higher value.
The nature of test [9]: OD615 S. cerevisiae growth inhibition, permissive medium, pilot counter-assay, permissive growth control for S. cerevisiae lifespan shortening project (AID 705;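 active means growth inhibition above 25% in both replicates, a cutoff set 3 SD above the mean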). Conditions: OD615, 24 h, at 10 µM, stronger effect = higher value.
Test [10] is described as follows: Restrictive medium S. cerevisiae growth inhibition, OD615, pilot screen of yeast lifespan reduction project, restrictive growth control (AID 706;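 active means growth inhibition above a set limit, 3 SD over mean compound inhibition, in both replicates, cut at about 43% in these data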;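 further: modified DeaD lifespan yeast strain shifted to restrictive glucose medium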). The conditions noted are these: OD615, 48 h, at 10 µM, stronger effect = higher value.
The nature of test [11]: viability gain of MRP-1-high H69AR cells under doxorubicin, pilot screen, MRP-1 activator project, CellTiter-Glo, duplicate (AID 807;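 active means viability increase at or above a cutoff of the median across tested compounds plus 3 SD, cut at about 8.5% in these data, passing the limit was not always enough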;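 further: compound pretreatment 18-22 h then 72 h combined with doxorubicin; 0% = doxorubicin alone and 100% = vehicle without doxorubicin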). Conditions: H69AR viability with doxorubicin, CellTiter-Glo luminescence; at 10 µM; stronger effect = higher value.
Test [12] in a line: growth suppression of beta-catenin knockout HCT116, pilot screen, human colon tumor cells (AID 823;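 active means cell viability at or below a set limit in both duplicate runs, the limit being the all-compound median minus 4 SD, cut at about 23% in these data, passing the limit was not always enough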;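 further: 0% = wells killed by 20 µM Hyamine and 100% = untreated DMSO cell wells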). The conditions noted are these: CellTiter-Glo, 60 h, at 10 µM, stronger effect = lower value.
Test [13] in a line: growth suppression of PTEN-deleted HCT116, pilot screen, cell-based, HCT116 clonal line, CellTiter-Glo (AID 824;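 active means viability at or below 27.92% in each of two runs, the all-compound median minus 4 SD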;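 further: 0% = 20 µM Hyamine control and 100% = vehicle cell control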). Conditions: 60 h, at 10 µM, stronger effect = lower value.
Test [14] is described as follows: inhibitors of the yeast RAM network, pilot screen, dse1pr::URA3 reporter, 5-FOA selection (AID 869).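 Further: 0% = DMSO wells with no growth and 100% = 10 µM 1-NA-PP1 with full growth; RAM network block rescues cells from 5-FOA so hits raise OD615 growth.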 The conditions noted are these: S. cerevisiae dse1pr::URA3 5-FOA growth, OD615, 2 d; at 10 µM; stronger effect = higher value; strain carries analog-sensitive mutant Cbk1 kinase.
Test [15] is described as follows: RAM signaling pathway blockade in yeast – S. cerevisiae, Pdr1DBD-CYC8 efflux-inhibited sensitized strain, primary screen (AID 1298;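 active means RAM network inhibition above 8.4% in each of two replicates, 3 SD over the compound average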;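 further: 0% = DMSO untreated cells without growth and 100% = 10 µM 1-NA-PP1 full growth; higher means more yeast growth rescued from 5-FOA killing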). Conditions: S. cerevisiae cbk1-as DSE1-URA3 strain, 5-FOA growth OD615, 2 d; at 50 µM; stronger effect = higher value.
The mark [16] stands for this setting: H69AR cells + 2 uM doxorubicin, measured here: viability with 2 uM doxorubicin, stronger effect = lower value.
Where [17] appears, read: H69AR cells, compound alone cytotoxicity.

Take `O=C(COC(=O)C1CC2C=CC1C2)Nc1ccc2c(c1)OC(F)(F)O2` (stereo not given): the viability in test [1] was 119%; in [3], 119% (inactive); in test [4] it was 84.2% (inactive); in test [5], 94.3% (inactive); in test [6] (setting [16]) it was 95.5%; in [6] (setting [17]), 94.3%. The values for the viability in [12] and in test [13] were 89.2% (inactive) and 96.2% (inactive), respectively. Besides, in test [2], the Her2 level is 89.5% (inactive). Further, the differential viability (reversal) in test [6] (H69AR cells + 2 uM doxorubicin) is -1.17% (inactive). The inhibition in test [7] was -1.95% (inactive); in test [8], -0.49% (inactive); in test [14], 1.08% (inactive). Also, the figures for the growth inhibition in test [9] and in test [10] were -9.33% (inactive) and 3.8% (inactive), respectively. In addition, the viability increase in test [11] is 3.74% (inactive). In [15], the RAM network inhibition was -2.17% (inactive).
Take `Cc1cnc(NC(=O)CSc2nnc(COc3c(C)cccc3C)o2)s1`: the viability in [1] was 83%; in test [3], 83% (inactive); in test [4], 79.9% (inactive); in [5], 87.1% (inactive); in test [6] (setting [16]) it was 94%; in test [6] (setting [17]), 87.1%. Also, the viability was 93.9% (inactive) in test [12] and 86.1% (inactive) in [13]. The Her2 level in test [2] was 102% (inactive). Besides, the differential viability (reversal) in test [6] (H69AR cells + 2 uM doxorubicin) was -6.84% (inactive). The inhibition in test [7] is -5.33% (inactive); in test [8], 4.83% (inactive); in [14], 1.23% (inactive). Moreover, the growth inhibition in test [9] was -10.4% (inactive); in [10] it was -2.15% (inactive). The viability increase in test [11] is -0.06% (inactive). In addition, in test [15], the RAM network inhibition is 0.63% (inactive).
Consider `Cc1ccc(-c2noc(COc3ccccc3C)n2)cc1`, for which the viability in test [1] is 72.5%; in [3] it was 72.5% (inactive); in test [4] it was 102% (inactive); in test [5], 96.9% (inactive); in test [6] (setting [16]) it was 86.3%; in test [6] (setting [17]), 96.9%. Further, the viability in test [12] is 93% (inactive); in test [13], 103% (inactive). Moreover, in [2], the Her2 level was 92% (inactive). Moreover, in [6] (H69AR cells + 2 uM doxorubicin), the differential viability (reversal) is 10.6% (inactive). Also, the inhibition in test [7] is -1.2% (inactive); in test [8] it was 1.61% (inactive); in [14] it was 0.065% (inactive). In addition, the growth inhibition is -13.7% (inactive) in test [9] and -16.5% (inactive) in [10]. For the same compound, the viability increase in test [11] was 3.84% (inactive). Moreover, in [15], the RAM network inhibition is 0% (inactive).
Turning to `COCCNC(=O)c1cc(-c2cccs2)on1`, the viability in [1] is 97%; in [3], 97% (inactive); in [4] it was 84.9% (inactive); in [5], 84.7% (inactive); in test [6] (setting [16]), 61.1%; in [6] (setting [17]), 84.7%. Also, the viability in [12] is 67.3% (inactive); in [13] it was 70.6% (inactive). For the same compound, the Her2 level in test [2] was 77.5% (inactive). For the same compound, in test [6] (H69AR cells + 2 uM doxorubicin), the differential viability (reversal) was 23.6% (inactive). For the same compound, the inhibition was -0.64% (inactive) in test [7], -4.17% (inactive) in test [8] and 0.105% (inactive) in test [14]. Moreover, the growth inhibition in test [9] was -0.235% (inactive); in test [10] it was 2.31% (inactive). Also, the viability increase in test [11] was -7.54% (inactive). Also, the RAM network inhibition in test [15] is 3.61% (inactive).
`COc1ccc(S(=O)(=O)NCC(c2cccnc2)N2CCN(C)CC2)cc1C` (stereo not given): the viability was 97% in [1]; 97% (inactive) in test [3]; 80.9% (inactive) in test [4]; 91% (inactive) in test [5]; 93.5% in test [6] (setting [16]); 91% in test [6] (setting [17]). The viability in test [12] was 97.8% (inactive); in [13], 96.1% (inactive). The Her2 level in test [2] was 98.5% (inactive). In test [6] (H69AR cells + 2 uM doxorubicin), the differential viability (reversal) was -2.52% (inactive). The figures for the inhibition in test [7], in test [8] and in test [14] were -0.64% (inactive), -2% (inactive) and 2.23% (inactive), respectively. Also, the figures for the growth inhibition in [9] and in test [10] were 1.16% (inactive) and -9.37% (inactive), respectively. Also, the viability increase in [11] was -2.64% (inactive). In addition, in [15], the RAM network inhibition was 0.11% (inactive).

The term viability denotes a read-out of living cells in per cent, often relative to untreated cells. As usually defined, the inhibition is the change of the read-out against control, counted positive when it falls.
